# Data: PubChem BioAssay AID651636 (Sanford-Burnham Center for Chemical Genomics, 2012)
# Among all 360,000 compounds or so, about 3,000 (0.83%) were called active. Rule as the data show it: active = inhibition above about 38%; inactive = the rest. Only a selection was taken, and actives are over-represented in it overall.
# Molecular target: G-protein coupled receptor 183 (Homo sapiens) (UniProt P32249)
# Assay: blockers of oxysterol-driven EBI2 arrestin signaling – cell-based, luminescence, 7a,25-OHC stimulation, uHTS, primary screen (AID 651636);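 also: enzyme fragment complementation signal reports receptor beta-arrestin coupling in cells; 0% = agonist plus DMSO wells and 100% = wells without agonist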
# Conditions: EBI2 beta-arrestin recruitment, 7a,25-OHC stimulated, at 5 µM, stronger effect = higher value
# Sequence of G-protein coupled receptor 183 (Homo sapiens) (P32249 whole entry, looked up, the tested form may be a part): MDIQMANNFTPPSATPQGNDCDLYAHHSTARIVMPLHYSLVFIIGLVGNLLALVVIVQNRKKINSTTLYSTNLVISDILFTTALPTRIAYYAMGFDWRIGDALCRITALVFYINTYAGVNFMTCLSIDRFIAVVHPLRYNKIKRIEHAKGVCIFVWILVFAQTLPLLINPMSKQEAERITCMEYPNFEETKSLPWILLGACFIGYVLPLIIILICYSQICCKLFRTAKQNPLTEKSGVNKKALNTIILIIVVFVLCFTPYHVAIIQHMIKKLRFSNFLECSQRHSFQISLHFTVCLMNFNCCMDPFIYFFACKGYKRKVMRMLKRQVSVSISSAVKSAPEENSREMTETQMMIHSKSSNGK
row,SMILES,inhibition
1,COc1ccc(CN(Cc2ccco2)S(=O)(=O)c2ccc(S(=O)(=O)N3CCCC3)cc2)cc1,-7.47% (inactive)
2,CN(C)C(=O)c1cccc(-c2cnc3sc(NCc4ccc5c(c4)OCO5)nn23)c1,-1.54% (inactive)
3,Cc1nc2ccc(C(=O)N3CCN(c4ccccc4)CC3)cc2s1,65.3% (active)
4,CN(C)C(=S)N=c1ssc(=S)n1Cc1ccco1,-5.43% (inactive)
5,COC(=O)c1cccc([N+](=O)[O-])c1CS(=O)(=O)c1ccc(C)cc1,-6.03% (inactive)
6,Fc1ccc(Cn2nnnc2C(c2cccs2)N2CCCCCC2)cc1 (centres undefined),6.98% (inactive)
7,CCCCn1nnnc1C(c1cccc(OC)c1OC)N1CCN(C/C=C/c2ccccc2)CC1 (centres undefined),24.9% (inactive)
8,COC(=O)CC(=O)N1CCN(c2ccc(Cl)c(Cl)c2)CC1,-5.75% (inactive)
9,Cc1ccc(OCC(O)CN2CCN(CC(O)COc3ccc(C)cc3Cl)CC2)c(Cl)c1 (centres undefined),4.54% (inactive)
10,Brc1ccc(/C=N/N2CCN(C3c4ccccc4-c4ccccc43)CC2)s1,6.47% (inactive)
11,COc1ccc(Br)cc1CN(C)C(=O)C1CC(=O)N(C2CCCC2)C1 (centres undefined),7.14% (inactive)
12,CCOc1ccc(CCNC(=O)C(CC)n2nc(C)n3c(cc4sccc43)c2=O)cc1OCC (centres undefined),0.672% (inactive)
13,CC(Oc1ccc(Cl)cc1)C(=O)Nc1ncccn1 (centres undefined),-3.28% (inactive)
14,O=C(CC1SCCNC1=O)Nc1ccc(Cl)cc1 (centres undefined),0.627% (inactive)
15,CCN1CCN(C(=O)CCN2C(=O)c3ccccc3C2=O)CC1,5.39% (inactive)
16,CCCCn1nnnc1C(c1ccccc1)N1CCN(c2ccccc2OC)CC1 (centres undefined),1.91% (inactive)
17,CC(=O)NC(Cc1ccccc1)C(=O)NC1CCN(c2ncccc2[N+](=O)[O-])CC1 (centres undefined),5.83% (inactive)
18,COc1ccc(C(c2nnnn2C2CCCCC2)N2CCN(c3ccccc3F)CC2)cc1 (centres undefined),31.1% (inactive)
19,CCc1ccc[n+](-c2nc([O-])sc2C=O)c1,7.04% (inactive)
20,COc1ccc(N2CCN(c3ccc([N+](=O)[O-])nc3)CC2)cc1,6.82% (inactive)
21,Cc1ccc(-c2nn(-c3ccccc3)cc2C(=O)Nc2cccc(S(=O)(=O)N3CCOCC3)c2)cc1,27.6% (inactive)
22,O=C(CCCOc1ccccc1)NNC(=O)c1ccc(Cl)cc1,17.9% (inactive)
23,O=C(O)C1C2C=CC(C2)C1C(=O)NCc1ccccc1 (centres undefined),-5.43% (inactive)

row,SMILES,inhibition
1,Cc1cc(C)c(C#N)c(SCc2ccc3c(c2)OCO3)n1,-1.67% (inactive)
2,Cc1nc(NC(=O)C2CCCCC2)sc1C,-5.16% (inactive)
3,O=C(COc1ccc(Cl)cc1)NCCSc1ccccc1,26.9% (inactive)
4,O=c1oc2ccccc2cc1-c1cn(-c2ccccc2)c(=S)[nH]1,-9.67% (inactive)
5,Cc1ccc(C(=O)NCC(=O)OCC(=O)NC2CCCCCCC2)cc1,-2.06% (inactive)
6,Cc1ccc(S(=O)(=O)N2[C@@H](c3cccc4ccccc34)C(C(=O)O)=C[C@H]2C(C)(C)C)cc1,-1.04% (inactive)
7,O/N=C(\c1ccc2c(c1)OCCO2)C1CCCCC1,4.5% (inactive)
8,COc1ccccc1N1CCN(c2nc(C)cc(=O)[nH]2)CC1,-15.3% (inactive)
9,Cc1cccc(-c2nc(CS(=O)CC(=O)NC(C)CCc3ccccc3)c(C)o2)c1 (centres undefined),0.721% (inactive)
10,O=C(CSc1ccccc1)Nc1cc(Cl)ccc1Oc1ccccc1,63.2% (active)
11,Cc1nn(C)cc1/C=C1\CCC/C(=C\c2cn(C)nc2C)C1=O,6.14% (inactive)
12,O=C(NCCNc1ccc([N+](=O)[O-])cc1Cl)c1ccccc1F,-4.29% (inactive)
13,O=C(CSc1ccc(Cl)cc1)NC1CC1,-0.473% (inactive)
14,CCCCOCCCNC(=O)C[C@@H]1C[C@@]2(C(=O)OCC)CCCC=C2N(CCC2=CCCCC2)C1=O,1.45% (inactive)
15,Cc1c(CN2CCCC(C(=O)c3cccc(Cl)c3)C2)c(=O)n(-c2ccccc2)n1C (centres undefined),5.82% (inactive)
16,CCOc1ccc(N(CC(=O)OC)S(=O)(=O)c2c(C)noc2C)cc1,1.12% (inactive)
17,CCOc1ccc(CN(Cc2ccco2)S(=O)(=O)c2ccc(-n3cnnn3)c(OC)c2)cc1,50.9% (active)
18,CCOc1nc(-c2ccc(OC)cc2)ccc1-c1noc(-c2cc(OC)c(OC)c(OC)c2)n1,49.3% (active)
19,COc1ccc(NC(=O)N2CCC(Cc3ccccc3)CC2)cc1,65.5% (active)
20,NC(=O)C1(N2CCCCC2)CCN(C2CC(=O)N(Cc3ccc(N4CCCC4=O)cc3)C2=O)CC1 (centres undefined),-18.3% (inactive)
21,O=C(COc1ccc(Cl)cc1)N1CCN(c2cccc(C(F)(F)F)c2)CC1,84.9% (active)
22,C=CCN(Cc1nc(-c2cc(OC)c3c(c2)OCO3)oc1C)C1CCS(=O)(=O)C1 (centres undefined),-4.13% (inactive)
23,O=C(NCc1ccccc1)C1CCCN(S(=O)(=O)c2cccs2)C1 (centres undefined),-3.94% (inactive)

row,SMILES,inhibition
1,COc1ccc(-c2nc(N)ncc2-c2ccc(Cl)cc2)c(O)c1,88.2% (active)
2,CCCS(=O)(=O)NC(=O)C1(C)CCCN(C(=O)c2cc(C)on2)C1 (centres undefined),-3.5% (inactive)
3,Cc1cccc(C)c1-n1nnnc1C(CCc1ccccc1)N1CCN(C/C=C/c2ccccc2)CC1 (centres undefined),39.8% (active)
4,CCc1nccn1S(=O)(=O)c1cccc([N+](=O)[O-])c1,2.08% (inactive)
5,O=C(Cc1ccccn1)c1ccc(O)cc1O,9.45% (inactive)
6,COc1ccccc1N1CCN(C(=O)c2cc(-c3ccc(Br)cc3)on2)CC1,50% (active)
7,O=C(c1cc2ccccc2o1)N1CCN(c2cccc(C(F)(F)F)c2)CC1,36.7% (inactive)
8,COc1ccc(C(c2nnnn2C2CCCC2)N2CCN(C/C=C/c3ccccc3)CC2)cc1 (centres undefined),54.1% (active)
9,COc1ccc(-c2nnn(Cc3nc(N)nc(N4CCCCC4)n3)n2)cc1,5.05% (inactive)
10,CC(C)(C)C(=O)Nc1cccc(-c2ccc[nH]2)n1,-1.86% (inactive)
11,COc1ccccc1N1CCN(C(=O)c2ccc(NC3=NC4CS(=O)(=O)CC4S3)cc2)CC1 (centres undefined),-5.44% (inactive)
12,CC(=O)N1CCN(CC(c2ccccc2)c2ccccc2)CC1,-1.32% (inactive)
13,Oc1c(CN2CCN(c3ccc(F)cc3)CC2)cc(Cl)c2cccnc12,54.1% (active)
14,Cc1cc(Cl)c2oc(C(=O)NC(C)c3ccncn3)c(C)c2c1 (centres undefined),-2.48% (inactive)
15,COc1ccc(-c2c(-c3ccc(OC)cc3O)nc(C)nc2C(F)(F)F)cc1,14.5% (inactive)
16,COc1ccccc1NC(=O)CSc1nnc(Cc2cccn2C)n1-c1ccc(F)cc1,9.51% (inactive)
17,CCOC(=O)c1cnc(SCc2nc(N)nc(Nc3ccc(OC)cc3)n2)nc1N,-2.38% (inactive)
18,Cc1cc(F)ccc1NC(=S)NCCc1ccccc1,1.81% (inactive)
19,CCCc1nc2ccccc2c(C(=O)OCc2nnc(-c3cc(OC)c(OC)c(OC)c3)o2)c1CC,51.2% (active)
20,COc1ccc(N(CCC(=O)NCCc2ccccc2)S(=O)(=O)c2ccc(C)cc2C)cc1,9.4% (inactive)
21,Cc1cccc(-c2nc3c(c(SCC(=O)N4CCOCC4)n2)CCCC3)c1,4.2% (inactive)
22,Cc1cc(C)nc(/N=C2\NC(=O)CC(C(=O)O)N2c2ccc(Cl)cc2Cl)n1 (centres undefined),-2.42% (inactive)
23,COc1cc(NC(=O)COC(=O)CSc2ccc3ccccc3c2)c(C)cc1[N+](=O)[O-],-6.04% (inactive)

row,SMILES,inhibition
1,Nc1ccn(CC(=O)N2CCN(c3ccccn3)CC2)c(=O)n1,-9.67% (inactive)
2,Cc1cccn2c(=O)c3cc(C(=O)NC4CCCCC4)sc3nc12,8.11% (inactive)
3,NCCCCC(C(=O)O)N(C(=O)OCc1ccccc1)C(=O)OCc1ccccc1 (centres undefined),-5.81% (inactive)
4,CS(=O)(=O)N1CCN(C(=O)CSc2ccccc2)CC1,4.92% (inactive)
5,CCOc1cc(-c2conc2N)cc(OCC)c1OCC,7.1% (inactive)
6,CCc1nc2c(OCc3ccc(Cl)cc3Cl)cccn2c1N(C)C(=O)C(C)C,36.4% (inactive)
7,O=C(CNC(=O)c1ccccc1Br)NCCSc1ccc(Br)cc1,22% (inactive)
8,COc1cccc(NC(=O)CC2C(=O)NCCN2C(=S)Nc2ccc(F)cc2)c1 (centres undefined),9.02% (inactive)
9,CCOC(=O)[C@]12CCCC=C1N(Cc1cccc3ccccc13)C(=O)[C@H](CC(=O)NCC13CC4CC(CC(C4)C1)C3)C2,16.6% (inactive)
10,COc1ccccc1CNC(=O)C1CCN(c2nc3ccccc3o2)CC1,4.11% (inactive)
11,Cc1cc(C)cc(NC(=O)COc2coc(CN3CCN(c4ccccc4)CC3)cc2=O)c1,-4.06% (inactive)
12,Cc1ccc(S(=O)(=O)N2CCN(C(=O)COC(=O)c3c(C)cc(C)cc3C)CC2)c(C)c1,3.87% (inactive)
13,Cn1c(CC2Sc3ccccc3NC2=O)nnc1SCC(=O)c1ccc(Cl)cc1 (centres undefined),3.76% (inactive)
14,COc1ccc(C(=O)/C=C/c2ccc(OC3CSC3)cc2)cc1,60.1% (active)
15,CN1C(=O)CC(N2CCN(c3ccccn3)CC2)C1=O (centres undefined),1.43% (inactive)
16,COc1ccc(NC(=O)/C(Cl)=C(/Cl)S(=O)Cc2ccc(C)cc2)cn1 (centres undefined),68.1% (active)
17,O=C(Nc1ccccc1Cl)/C(Cl)=C(\Cl)S(=O)c1ccccc1 (centres undefined),59.7% (active)
18,Cc1cccc(N=C2NC(=O)/C(=C/c3cn(C)c4ccccc34)S2)c1,45% (active)
19,CCOC(=O)c1nn(-c2cccc(C)c2)cc1C(=O)c1ccccc1,11% (inactive)
20,COc1ccc(NC(=O)N2CCCC(C(=O)Nc3ccccc3OC)C2)cc1 (centres undefined),18.7% (inactive)
